aSyn 5UTR act: Activators working through SNCA 5'UTR binding (MLPCN); actives 7.1% (n = 300,000); activity score, % (tested at 7.5 µM), hits read low; alpha-synuclein 5'UTR reporter, activators screen; in the data active means activity score below about -60%
Numbers stand for hits; 0 = inactive. Only a sample is shown.

SMILES | aSyn 5UTR act
c1ccc(CSc2nnc(-c3cccnc3)o2)cc1 | -123.2
O=C(NC1CC1)c1cc2cc3ccccc3nc2s1 | -152.4
Cc1cc([N+](=O)[O-])ccc1NC(=O)c1cccc(NC(=O)C(C)C)c1 | -99
CCOc1cccc(/C=N/NC(=S)Nc2cc(S(=O)(=O)N3CCOCC3)ccc2N2CCOCC2)c1O | 0
Cc1nn(-c2nnc(NC3CCCCC3)nn2)c(C)c1Br | -165
CC(=O)Nc1sc(N/N=C\c2ccccc2Cl)nc1-c1cccs1 | -141.3
CCCn1cnc2cc(NCc3ccc(Br)cc3)ccc21 | -93
CCCn1c(C)cc(C(=O)COc2ncnc3sccc23)c1C | -150
Brc1ccccc1/C=N/Nc1ccc2ccccc2n1 | -256
CCCCSc1nc(C)cc(SCC(=O)N/N=C/c2cccc(OC)c2O)n1 | 0
c1ccc(C(Cc2nc(-c3ccccn3)no2)c2ccccc2)cc1 | -132
N#Cc1c(-c2ccccc2)ccnc1Oc1ccccc1 | -75.0
COc1cccc(NC(=O)c2c(C)nn(-c3ccccc3)c2Cl)c1 | -137
O=C(COC(=O)c1cccs1)c1ccc2c(c1)OCCO2 | -176
CC[n+]1c(/C=C/c2ccc(OC(C)=O)c(OC)c2)ccc2ccccc21 | -71.8
Cc1ccc(OCC(=O)N2CCCCC2)c(Br)c1 | -125.3
COc1ccc(-c2cn3cccnc3n2)cc1F | -107.7
Cc1ccc(-c2nc3ccccc3s2)cc1NC(=S)NC(=O)c1cccc2ccccc12 | -97
CNC(=S)N/N=C/c1ccc2c(c1)OCCO2 | -72.6
CN(Cc1cccs1)C(=O)CCCc1c[nH]c2ccccc12 | -133
O=[N+]([O-])c1ccc(CSc2nc3ccccc3o2)cc1 | -133
O=C(N/N=C/c1cccc(F)c1)c1cc(-c2ccco2)nc2ccccc12 | -120
CCOC(=O)N1CCN(C(=O)CSCC(=O)Nc2nc(-c3ccc(C)cc3)cs2)CC1 | -85.2
CN(C)CCN(C(=O)c1ccc(S(=O)(=O)N(C)c2ccccc2)cc1)c1nc2cc3c(cc2s1)OCCO3 | -64
CCN1C(=S)SC(=O)C1=C1C=C(C)OC(C)=C1 | -97.3
SMILES | aSyn 5UTR act
Cc1ccc(C(=O)Nc2ccc(C(F)(F)F)n(C)c2=O)cc1 | -144.6
Cc1cc(C(=O)CSc2n[nH]c(N)n2)c(C)n1-c1ccccc1 | -111
O=c1c(Br)c(N2CCOCC2)cnn1-c1ccccc1 | -144
Cc1ccc(C(=O)/C=C/c2ccc3ncccc3c2)cc1 | -67.6
COc1ccc(N/C=C/C(=O)c2ccc(Cl)cc2)cc1 | -105
COc1ccc(C(=O)/C=C\c2ccc(NC(=O)c3cccs3)cc2)cc1 | -129
N#C/C(=C\c1cn(Cc2cccc(F)c2)c2ccccc12)C(=O)NCc1ccco1 | 0
COc1ccc(-c2noc(-c3cccs3)n2)cc1OC | -174.0
O=C(OCc1ccc(Cl)c(Cl)c1)c1ccc[nH]1 | -82
c1csc(-c2cn3ccc4ccccc4c3n2)c1 | -209
O=C(c1ccc(COc2ccc3c(c2)CCC3)o1)N1CCN(c2ccccc2)CC1 | -73
COc1ccccc1-n1cnc2cc(NCc3ccco3)ccc21 | 0
Cc1cc(C(=O)N/N=C/C(Cl)=C/c2ccccc2)c(C)o1 | -67
COC(=O)c1ccc(-c2noc(CN3C[C@H]4CC[C@H]3C4)n2)cc1 | -119.5
COc1ccc2nc(SCC(=O)N3CCCCC3)c(C#N)cc2c1 | -107
CC(=O)Nc1ccc2nc(-c3cccn3C)[nH]c2c1 | -88
N#CCSc1ccc(-c2nc3ccccc3[nH]2)cn1 | -239
CN(CC(=O)N1CCc2ccccc21)S(=O)(=O)c1cccs1 | -130
Cn1cccc1-c1nc2ccc(NC(=O)c3cccs3)cc2[nH]1 | -115
CCCc1cc(=O)n2c(nc3ccccc32)[nH]1 | -66.4
CCOc1cc(C(=O)N/N=C/C(Br)=C/c2ccccc2)cc(OCC)c1OCC | 0
O=C(CCNc1cc(Cl)cc(Cl)c1)c1cccs1 | -93.5
Oc1cccc(/C=N/N2CCN(c3ccccn3)CC2)c1 | -76
Cc1cc(C(=O)CN2C(=O)c3ccccc3S2(=O)=O)c(C)n1CC1CCCO1 (stereo unspecified) | 0
C=CCN(C(=O)CCc1ccccc1OC)c1nc(-c2ccc(S(C)(=O)=O)cc2)cs1 | 0
SMILES | aSyn 5UTR act
O=C(Nc1ccccc1C(=O)N/N=C/c1ccncc1)c1ccccc1 | -140
CC1CN(S(=O)(=O)c2ccc(C(=O)NCCCn3ccnc3)cc2)CC(C)O1 (stereo unspecified) | 0
CCc1ccc(-c2ccc(SCc3ccccn3)nn2)cc1 | -143.0
COc1ccc(C2CC(c3cccs3)=NN2S(C)(=O)=O)cc1 (stereo unspecified) | -84.7
O=C(Nc1ccc(Cl)cc1)c1ccc2c(=O)n3c(nc2c1)CCCCC3 | -120
Nc1c(C(=O)Nc2ccc3c(c2)OCCO3)nnn1Cc1ccc(Cl)cc1 | -212
CC(C)(C)N(Cc1ccccc1)C(=O)CN1C(=O)c2ccccc2C1=O | -96.9
COC(=O)c1ccc(COc2ccc(/C=N/Nc3cccc(C(=O)O)c3)cc2)cc1 | -84.4
COc1cccc(NC(=O)n2nc(N)cc2-c2ccc(Cl)cc2)c1 | -69
Clc1ccc(COn2nnc3ccccc32)c(Cl)c1 | -151
CC1CCN(C(=O)c2cc(-c3ccccc3O)on2)CC1 | -82.0
CC(C)(C)c1ccc(-c2nc(N)nc(N)n2)cc1 | -89
C/C(=N\Nc1cccc2cccnc12)c1ccc(N)cc1 | -92.8
CSc1ccccc1NC(=O)c1noc2c1CCC2 | -103.3
Cc1ccc(-n2cc(CN3CCC(CO)(Cc4ccccc4)CC3)cn2)cc1 | -108
CCCc1ccc(OCc2ccc(C(=O)NN)o2)c(OC)c1 | -84.0
Nc1nnnn1/N=C/c1ccc(N2CCCCC2)c([N+](=O)[O-])c1 | -63.9
Cc1ccc2nc(NC(=O)c3ccco3)sc2c1 | 0
CC(C)c1ccc(/C=N/NC(=O)CCNC(=O)c2ccccc2)cc1 | -63
Cc1cccc(NC(=O)c2c(C)nn(-c3ccccc3)c2Cl)c1 | -97
COc1cc(C2=NOC(C(=O)Nc3ccc(C(C)=O)cc3)C2)cc(OC)c1OC (stereo unspecified) | -80
Cc1cc(C(=O)CSc2n[nH]c(N)n2)c(C)n1-c1ccc(F)cc1 | -83
Cc1ccc2cc3c(N)c(C(=O)N4CC(=O)Nc5ccccc54)sc3nc2c1 | 0
CC1CCC/C(=C\Nc2ccc3c(c2)OCO3)C1=O (stereo unspecified) | -119
Cc1nc(N)sc1N=Nc1ccc(F)cc1 | -107
SMILES | aSyn 5UTR act
CCc1ccc2nc(NC(=O)c3ccc4c(=O)[nH]c(CN5CCOCC5)nc4c3)sc2c1 | -107
COc1ccc(/C(C)=N/N2C(=O)c3ccccc3NC2c2ccc(O)c(OC)c2)cc1 (stereo unspecified) | -66
Cc1cccc(OCCCC(=O)Nc2ccc(N(C)C)cc2)c1 | -88
CSc1ccc(-c2nnn(Cc3ccc(Br)cc3)n2)cc1 | -73.5
Brc1ccc(/C=N/Nc2ccc3ccccc3n2)cc1 | -187
CCOC(=O)c1ccc(NC(=S)N(CCN(C)C)Cc2cccs2)cc1 | 0
N/C(=N\OC(=O)c1cccnc1)c1ccccc1Cl | -69
COc1ccc2nc(NC(=S)N(C)C)sc2c1 | -81
CC(=O)O[C@H]1C(=O)[C@@]2(C)[C@H]([C@H](OC(=O)c3ccccc3)[C@]3(O)C[C@H](OC(=O)[C@H](O)C(NC(=O)c4ccccc4)c4ccccc4)C(C)=C1C3(C)C)[C@]1(OC(C)=O)CO[C@@H]1C[C@@H]2O (stereo partly specified) | 0
Cc1nnc(SCc2ccc3c(c2)OCO3)s1 | -72
COc1ccc2nc(NC(=O)c3cccnc3SC)sc2c1 | -129.8
Cc1ccc2nc(SCc3nc4ccccc4c(=O)[nH]3)[nH]c2c1 | -140
N=c1n(N)c2ccccc2n1CC(=O)c1ccc(Br)cc1 | -109
COc1ccc(/C=N/Nc2ccc([N+](=O)[O-])cc2)cc1O | -298
O=C(OCc1nc2ccccc2s1)c1ccc(Br)s1 | -72
CCOc1ccc(C(=O)Oc2ccc(NC(C)=O)cc2)cc1 | 0
Cc1c(OCC(F)(F)F)ccnc1CSc1nc2ccccc2[nH]1 | -142
Cc1cc(C(=O)Nc2sc3c(c2C#N)CCCC3)no1 | -81

From PubChem
